# Assay outcomes deposited in PubChem BioAssay by National Center for Advancing Translational Sciences (NCATS).
# Only some compounds are listed: those with a hit (about 1.7% of all), similar ones and a draw of the others.
# GLP-1R agonist: GLP-1 receptor (human) agonism; P43220; HEK293 GLP-1R CRE-luciferase, luminescence, 4-6 h; cells express a hypersensitive GLP-1R form; Potency, µM (series often up to 45.6 µM), without a hit: at the highest dose activation, hits mostly activators; 380,000 tested, 0.007% active; further: % of control where 0% means no effect
# PTHR1 ag: PTHR1 (human) receptor agonism | Q03431 | HEK293 GP2 PTHR1 cells, GloSensor cAMP luminescence, 1 h | 410,000 tested, 0.075% active | Potency, µM (doses to about 115 µM), for the others: at the top dose activation, most hits filed as activators | AID 743266; further: nearly all actives have a fitted effect of over 55% in size
# Target sequence (Q03431 whole entry, looked up): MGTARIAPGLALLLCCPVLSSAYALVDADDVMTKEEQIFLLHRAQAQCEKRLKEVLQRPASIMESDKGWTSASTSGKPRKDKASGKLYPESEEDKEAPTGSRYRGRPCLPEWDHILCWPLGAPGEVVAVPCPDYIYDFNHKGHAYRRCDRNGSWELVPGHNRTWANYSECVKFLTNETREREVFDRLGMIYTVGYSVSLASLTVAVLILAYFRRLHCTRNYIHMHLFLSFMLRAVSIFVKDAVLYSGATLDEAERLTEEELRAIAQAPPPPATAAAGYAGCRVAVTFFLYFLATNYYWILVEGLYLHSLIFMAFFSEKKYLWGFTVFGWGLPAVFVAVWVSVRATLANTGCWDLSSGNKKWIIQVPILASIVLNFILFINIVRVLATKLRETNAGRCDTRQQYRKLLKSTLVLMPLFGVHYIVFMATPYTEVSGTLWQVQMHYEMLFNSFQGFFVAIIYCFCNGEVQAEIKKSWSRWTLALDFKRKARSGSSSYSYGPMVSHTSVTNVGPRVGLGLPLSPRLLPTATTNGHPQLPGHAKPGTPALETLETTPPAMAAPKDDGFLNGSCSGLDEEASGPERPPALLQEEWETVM
#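 HEK-293-derived GP2 cells expressing PTHR1 and a GloSensor cAMP reporter, 3,000/well, plated overnight, given luciferin plus IBMX (each 0.5 mM as added) for 1 h at 37 °C, then compound for 1 h at 37 °C. Luminescence was read after 15 min at room temperature.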
# GLP1R cytotox: cytotoxicity counter-screen for GLP-1 receptor inverse agonists; HEK293 cAMP-luciferase reporter cells, luminescence, 24 h; 410,000 tested, 0.13% active; Potency, µM (highest dose often 38.3 µM), without a hit: at the highest dose activity change, negative = inhibition, hits mostly inhibitors;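 further: loss of luciferase light is scored as toxicity; on the % scale 0 is the no-effect control and ±100 the full control effect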
#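 MLSMR compounds, 24 hr on cells at 37 deg C/5% CO2; luminescence after luciferase reagent (12 min RT). Inhibition counted as the undesired cytotoxic outcome.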
# GLP-1R inv ag: GLP-1 receptor (human) inverse agonism. P43220. HEK293 GLP-1R CRE-luciferase, luminescence, 24 h; GLP-1R form is constitutively active. Potency, µM (doses to about 38.3 µM), inactives show top-dose activity change, negative = inhibition, actives largely listed as inhibitors. 410,000 tested, 1.6% active; further: on the % scale 0 is the no-effect control and ±100 the full control effect; nearly all actives have a fitted effect of over 55% in size
#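 Using stably transfected HEK293 (constitutively active GLP-1R, cAMP-luciferase reporter), compounds were incubated 24 hr and luciferase measured by luminescence.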
# * hit, by the source's call; i = inactive; ? = inconclusive; . = not tested or not shown; [ ] = another dose, or the depositor's remark. The call rests on the fitted dose curve; in most records, active means well fitted curve in the direction sought with a large enough effect; inconclusive means small, poorly fitted or top-dose-only effect, or another doubt; inactive means no such curve, though single readings can be large; an effect the other way counts as inactive or inconclusive. Potency means the concentration at half of the fitted maximal effect.
SMILES,GLP-1R agonist,PTHR1 ag,GLP1R cytotox,GLP-1R inv ag
Cc1ccc(-n2nc(CO)c(C(=O)NC(C)CCCc3ccccc3)n2)cc1 (stereo not given),.,i,2.9%,-31.0%
Cc1ccc(/C=C/c2onc(C)c2S(=O)(=O)N2CCC(C(=O)N(CCC(C)C)Cc3ccco3)CC2)cc1,.,i,1.1%,11.3%
O=C(c1ccco1)c1cn(CCOc2ccc(Cl)cc2)c2ccccc12,.,-24.9%,-3.3%,-15.0%
Cc1cccc(CSCCNC(=O)Nc2ccccc2)c1,-2.9%,-11.5%,-19.9%,?
COc1ccc(OC)c2sc(NC(=O)c3ccc(S(=O)(=O)N4CCCC4)cc3)nc12,-1.6%,-18.6%,-6.3%,11.6%
COc1cc(OC)cc(C(=O)Nc2cc3c(cc2N2CCCC2)n(C)c(=O)c(=O)n3C)c1,.,-13.6%,2.9%,11.6%
CCOC(=O)c1c(C)[nH]c(N=Nc2ccccc2)c1C,11.4%,i,?,10µM*
CNc1ccccc1C(C)(C)c1cc(-c2cccc(OC)c2)no1,6.6%,-20.2%,-11.3%,7.08µM*
CCN(CC)c1ccc(NC(=O)CN2CCN(CC(=O)Nc3ccc(F)cc3)CC2)cc1,-1.7%,i,-5.2%,12.6µM*
O=S(=O)(c1ccc2[nH]c3c(c2c1)CCCC3)N1CCCCC1,-0.6%,-34.4%,-25.9%,?
Cc1sc(NC(=O)c2ccco2)c(C(c2cccnc2)N2CCC(C)CC2)c1C (stereo not given),-2.7%,-23.2%,-27.9%,8.91µM*
O=[N+]([O-])c1ccc(N/N=C2\CC3CC=CC23)cc1 (stereo not given),11.1%,-93.9%,?,1.26µM*
CCc1ccc(C2=NN(C(=O)OC)C(O)(C(F)(F)F)C2)cc1 (stereo not given),-1.1%,-16.3%[57.5 µM],0.3%,7.94µM*
COc1ccc(-c2c(C)nc3c(-c4ccccn4)cnn3c2N)cc1,11.0%,-90.2%,10µM*,?
COc1ccc(-c2nc3scc(CCNS(=O)(=O)c4ccc5c(c4)OCCO5)n3n2)cc1,.,-32.3%,-4.4%,15.5%
CCCCN(c1nc2ccccc2nc1Cl)S(=O)(=O)c1ccc(C)cc1,16.2%,-24.7%,0.0%,10µM*
CC1Cn2c(C(=O)NCCc3ccc(Cl)cc3)cc3cccc(c32)S1 (stereo not given),.,-18.3%,6.1%,?
CCOC(=O)Cn1cccc1-c1nc(-c2ccc(OC)cc2)c(-c2ccc(OC)cc2)s1,3.3%,.,.,.
Cn1c2ccccc2c(=O)c2cc(C#CC3(O)CCCCC3)ccc21,-4.9%,-93.1%,-1.2%,1µM*
O=C(OCc1nnc(-c2ccccc2)o1)c1ccc(-n2cnnn2)cc1,13.6%,27.7%,-1.2%,-5.6%
Cc1ccc(CNC(=O)c2nc(-c3ccc(Cl)cc3)n3c2CCCCC3)cc1,.,i,-8.5%,?
O=C(Nc1cccc(C(F)(F)F)c1)Nc1ccc2snnc2c1,-5.5%,-37.8%,-25.3%,11.2µM*
CC1=C(C(=O)Nc2ccccc2C)C(c2ccco2)n2ncnc2N1 (stereo not given),-0.6%,i,-11.0%,?
O=C(CSc1nnc(Nc2ccccc2F)s1)Nc1cccc(S(=O)(=O)N2CCCCC2)c1,7.2%,-32.5%,-4.9%,10µM*
Cc1c(C(=O)N(Cc2cccc(F)c2)C2CCS(=O)(=O)C2)oc2cc(Br)ccc12 (stereo not given),.,-13.2%,1.2%,?
OC(COc1ccccc1)CN1CCN(C(c2ccccc2)c2ccccc2)CC1 (stereo not given),0.3%,?,-15.2%,?
COc1ccc(NC(=O)NCCCCc2ccccc2)cc1,1.2%,i,1.2%,6.31µM*
COc1cccc(C2c3[nH]c4ccccc4c3CCN2Cc2cccn2-c2ncccn2)c1 (stereo not given),-4.0%,-33.2%,2.9%,?
CCCCC(c1nnnn1CC1CCCO1)N1CCN(c2nc3ccccc3s2)CC1 (stereo not given),5.9%,-8.7%,-2.4%,10µM*
